Measured values reported in PubChem BioAssay (NCI).
This is part of a sample that, as a whole, favours compounds with a hit. Of some 83,000 tested, about 20% had one in any assay.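 Treatment: one concentration, 48 hours, 96-well format. Scoring: percent growth, with anything below 10 considered active.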 Values without a mark were called inactive. The source made the active and inactive calls.

These compounds were tested on HL-60(TB) leukemia (assay: NCI-60 one-dose screen, 48 h (100 = growth as untreated, 0 = no growth, -100 = all killed)). Settings: 10 µM unless noted.

Row | Structure (SMILES) | growth
1 | Cc1ccc(S(=O)(=O)N/N=C/C2(c3ccccc3)CC2)cc1 | 98.7%
2 | Oc1cc(O)c(Br)cc1Br | 104%
3 | CCN(CC)CC#CCOC(=O)[C@]1(C)CCC[C@]2(C)[C@H]3C[C@H]4C(C(C)C)=C[C@]3(CC[C@H]21)[C@@H]1C(=O)CCC(=O)[C@@H]14 | -36.3% (active)
4 | C/C(CC(=O)NNc1ccc([N+](=O)[O-])cc1)=N\Nc1ccc([N+](=O)[O-])cc1 | 28.8%
5 | CC[C@@H](C)OC(=O)c1nn(C(C)=O)c2ccccc12 | 120%
6 | Cc1ccc2oc3nc(C)c(C(=O)NCc4ccccc4)cc3c(=O)c2c1 | 73.4%
7 | CCOC(=O)c1cc(C(=O)c2ccc(OC)cc2)n2ccc(/C=C/c3cc[n+](CC(=O)c4ccc(OC)cc4)cc3)cc12 | 0.722% (active)
8 | COc1cc(Nc2cc(O)c3c(=O)cc(-c4ccccc4)oc3c2)cc(OC)c1 | -35.7% (active)
9 | COc1ccc(C2CC(c3ccc4ccccc4c3)=NN2/C=C2\SC(=S)N(NC(=O)Cc3ccccc3Nc3c(Cl)cccc3Cl)C2=O)cc1 (stereo not drawn) | -27.4% (active)
10 | C[C@]12O[C@H](C[C@]1(O)CO)n1c3ccccc3c3c4c(c5c6ccccc6n2c5c31)CNC4=O | -32.7% (active)
11 | CCNNC(=O)[C@@H]1[C@H](c2cc(OC)c(OC)c(OC)c2)c2cc3c(cc2[C@H](O)[C@H]1CO)OCO3 | -24.1% (active)
12 | C#CC(O)c1ccccc1 (stereo not drawn) | 108%
13 | CO[C@H]1CC(=O)n2c3ccccc3c3c4c(c5c6ccccc6n1c5c32)C(=O)NC4=O | 96.9%
